High-throughput results: PubChem BioAssay, National Center for Advancing Translational Sciences (NCATS)
LDHA inh: qHTS assay for inhibitors of human lactate dehydrogenase; L-lactate dehydrogenase A chain (Homo sapiens), P00338; purified LDHA, NADH/diaphorase-resazurin fluorescence; stronger effect = lower value; activity change, % (values are at about 110 or 230 µM); hit rate 0.15% among 480,000; AID 1347041, 2019; in the data active = activity change below about -30%; inconclusive = mostly about -25% to -30%;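 also: plate controls were DMSO wells for no effect and wells without enzyme for full effect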
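LDH5 2 nM; NADH 0.06 mM, pyruvate 0.2 mM; 200 mM Tris pH 7.4, EDTA, Tween-20; 5 min RT. Detection: diaphorase 0.133 mg/mL + resazurin 37 µM, fluorescence ex540/em590 at 0 and 20 min; normalized to enzyme-free and DMSO wells.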
IL-1B inflam inh: qHTS for Inhibitors of Inflammasome Signaling: IL-1-beta AlphaLISA Primary Screen; activity change, % at 57.5 µM; THP-1 LPS/ATP IL-1B secretion, AlphaLISA, 16 h; stronger effect = lower value; hit rate 4.7% among 360,000; AID 743279, 2014; in the data active = activity change below about -50%; inconclusive = mostly about -30% to -49%
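Secreted IL-1B measured by AlphaLISA bead assay after 16 h compound exposure of THP-1 cells; compounds (final up to 57.5 uM) added 1 h before LPS (250 ng/mL) and ATP (1.25 mM) stimulation; lower signal means less secretion.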
VP16 counter: VP16 counterscreen qHTS for inhibitors of ROR gamma transcriptional activity; Drosophila S2 Gal4-VP16 UAS-luciferase, luminescence, 20 h; Potency, µM (doses to about 53.6 µM), inactives show at the highest dose activity, negative = inhibition, hits mostly inhibitors; hit rate 3.5% among 310,000;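 also: Gal4-VP16 expression switched on by copper sulfate through the metallothionein promoter; potency is read from the fitted curve at half-maximal effect; nearly all actives have a fitted effect of over 50% in size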
RORgamma inh: qHTS for inhibitors of ROR gamma transcriptional activity | AID 2551, 2010 | hit rate 5.4% among 310,000 | Drosophila S2 Gal4-RORgamma UAS-luciferase reporter, 20 h | Potency, µM (doses to about 53.6 µM), for the others: top-dose activity change, negative = inhibition, hits mostly inhibitors; also: potency is read from the fitted curve at half-maximal effect; nearly all actives have a fitted effect of over 60% in size
Target sequence (P51450 whole entry, looked up, the tested form may be a part): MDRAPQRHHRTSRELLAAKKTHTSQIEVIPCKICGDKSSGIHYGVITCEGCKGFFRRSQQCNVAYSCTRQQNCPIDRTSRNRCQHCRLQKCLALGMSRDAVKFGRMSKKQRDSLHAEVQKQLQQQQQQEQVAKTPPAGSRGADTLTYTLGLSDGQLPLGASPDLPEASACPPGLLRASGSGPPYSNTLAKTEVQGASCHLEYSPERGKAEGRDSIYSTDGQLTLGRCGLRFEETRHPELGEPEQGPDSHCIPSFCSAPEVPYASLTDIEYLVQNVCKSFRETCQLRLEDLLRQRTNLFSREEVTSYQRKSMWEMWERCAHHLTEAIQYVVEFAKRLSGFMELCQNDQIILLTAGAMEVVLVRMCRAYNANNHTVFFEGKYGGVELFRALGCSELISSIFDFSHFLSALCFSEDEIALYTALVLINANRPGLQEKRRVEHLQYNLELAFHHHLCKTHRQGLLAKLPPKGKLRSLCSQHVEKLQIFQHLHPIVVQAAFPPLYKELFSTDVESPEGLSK
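Luminescence from a UAS-regulated Photinus luciferase reporter in stably transfected Drosophila Schneider cells is measured; decreased signal marks ROR gamma inhibition. Fusion expression is induced by 700 uM copper sulfate for 20 hr.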
TDP1 cell CPT: qHTS for Inhibitors of human tyrosyl-DNA phosphodiesterase 1 (TDP1): qHTS in cells in presence of CPT; AID 686979, 2013; Potency, µM (doses to about 46.2 µM), without a hit: at the highest dose activity change, negative = growth inhibition, hits mostly inhibitors; hit rate 12% among 420,000; chicken DT40 Tdp1-/-;hTDP1 cells + 20 nM CPT, ATP luminescence, 48 h; also: potency is read from the fitted curve at half-maximal effect; nearly all actives have a fitted effect of over 55% in size
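Chicken DT40 Tdp1-/- cells stably complemented with human TDP1 were seeded at 400 cells/well in medium containing 20 nM camptothecin, exposed to pin-transferred compounds, and grown at 37 °C for at least 48 hr. Viability was read as ATP luminescence.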
DT40 TDP1 no CPT: qHTS for Inhibitors of human tyrosyl-DNA phosphodiesterase 1 (TDP1): qHTS in cells in absence of CPT; hit rate 15% among 420,000; DT40 Tdp1-/- hTDP1 cells, no CPT, ATP luminescence, 48 h; AID 686978, 2013; Potency, µM (top dose mostly 46.2 µM), for the others: at the highest dose activity change, negative = growth inhibition, hits mostly inhibitors; also: potency is read from the fitted curve at half-maximal effect; nearly all actives have a fitted effect of over 55% in size
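Cells were dispensed at 400 per well, compounds added by pin tool, plates incubated ≥48 hr at 37 °C, then CellTiter-Glo added for 30 min at room temperature before luminescence reading. Line: DT40 Tdp1-/- complemented with hTDP1; camptothecin omitted.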
* marks the source's active call; other numbers are inactive results; ? = inconclusive; / = no result shown. The list is not random: actives were taken first. Their share in the collection is about 18%. Unless noted, calls follow the shape of the dose curve; as a rule, active = well fitted curve in the direction sought with a large enough effect; inconclusive = small, poorly fitted or top-dose-only effect, or another doubt; inactive = no such curve, though single readings can be large; an effect the other way counts as inactive or inconclusive. Unless noted, % is scaled to controls: 0 for no effect and ±100 for the full control effect.

SMILES	LDHA inh	IL-1B inflam inh	VP16 counter	RORgamma inh	TDP1 cell CPT	DT40 TDP1 no CPT
OC(c1cc(F)cc(Cl)c1)c1ncc(-c2ccc3ccccc3c2)[nH]1 (stereo unspecified)	-9.6	4.6	/	/	18.4µM*	13µM*
CCCCN1CNC(=S)N(CCc2ccccc2)C1	-7.6	12.0	4.47µM*	2.82µM*	9.0%	?
COc1ccc(CN(C)C(=O)c2oc3ccccc3c2CSC)cc1F	1.4	0.3	0.9%	?	23.1µM*	20.6µM*
COc1cc(C(=O)Oc2cccc(/C=N/NC(=O)c3cccnc3)c2)cc(OC)c1OC	-9.0	29.7	-5.1%	-23.8%	6.51µM*	9.2µM*
O=C(CSc1ccccc1)NCCCN1CCOCC1	-1.0	35.3	-6.0%	4.0%	2.1%	0.9%
CC(C)C1CC(CCN2CCOCC2)(c2ccccc2)CCO1 (stereo unspecified)	1.9	/	/	/	/	/
O=C(Cn1c(C(=O)OCCO)cc2ccccc21)c1ccccc1	2.9	20.8	-0.4%	-0.8%	8.2µM*	?
CN(C)Cc1ccccc1-c1nc(NC2CC2)c2ccccc2n1	/	/	-16.5%	2.8%	?	?
Cc1sc(NC(=O)c2cccc(N3C(=O)CCC3=O)c2)nc1-c1ccccc1	0.3	-56.7*	/	/	-4.8%	?
CC(=O)Nc1ccc(OCc2ccc(S(=O)(=O)Cc3ccccc3)cc2)cc1	-5.3	13.3	5.9%	0.4%	-10.3%	?
O=C(N/N=C/c1ccccc1OC(=O)c1ccc2c(c1)OCO2)c1ccccc1	4.1	0.0	?	11.2µM*	4.11µM*	4.11µM*
Cc1onc(-c2ccccc2F)c1C(=O)NCc1cccs1	0.9	/	/	/	/	/
CCC(C)c1ccc(OCc2ccc(C(=O)O)o2)cc1 (stereo unspecified)	-8.6	17.5	?	14.1µM*	1.4%	8.1%
COCCCNC(=O)c1cc2c(=O)n(C)c3ccccc3c2n1C	1.4	-4.3	-12.0%	-4.1%	18.4µM*	?
COc1ccc(NC(=O)Nc2nnc(N(CC(C)C)CC(C)C)s2)c(OC)c1	10.4	/	/	/	?	18.4µM*
CCOc1ccc(NC(=O)NCc2nc(-c3ccc(OCC)cc3)oc2C)cc1	24.4	/	/	/	/	/
N#CCCn1cc(C(=O)Nc2ccccc2Br)c(-c2cc3ccccc3o2)n1	-13.1	-10.0	7.94µM*	?	?	-116.3%
CCOC(=O)c1c(NC(=O)CCc2ccc(CC)o2)sc(C)c1C	-2.0	-12.4	-22.9%	-10.2%	?	?
Cc1cccc(NC(=O)CSc2nnc(Cc3ccccc3)n2-n2cccc2)c1	4.7	/	/	/	/	/
CC(C)(C)OC(=O)[C@H](Cc1ccccc1)NC(=O)c1nc[nH]c1C(=O)N1CCN(c2ccccc2)CC1	0.8	10.2	?	-12.4%	?	?
Cc1nnc(N(Cc2ccco2)C(=O)c2cccc(C#N)c2)s1	-2.0	7.1	0.9%	12.6µM*	?	?
COc1cc(OC)c(NC(=O)c2cc(C(C)=O)n3ccccc23)cc1Cl	0.0	/	/	/	7.31µM*	?
Cc1ccc(Nc2nc(NCC3CC3)nc3ccsc23)c(C)c1	-1.2	?	/	/	3.66µM*	5.8µM*
O=c1cc(CN2CCN(c3cccc(Cl)c3)CC2)c2cc(Cl)c(O)cc2o1	-13.2	/	/	/	/	/
COc1ccccc1C(=O)NCC(=O)N/N=C/c1cc(Br)ccc1OCc1ccccc1	-9.0	-77.7*	-8.8%	19.8%	?	23.1µM*
SMILES	LDHA inh	IL-1B inflam inh	VP16 counter	RORgamma inh	TDP1 cell CPT	DT40 TDP1 no CPT
CCOc1ccc2ccccc2c1C1NC(=S)N(C)C(C)=C1C(=O)OC (stereo unspecified)	0.3	12.6	-5.7%	-3.6%	?	?
CCN(CC(=O)Nc1ccccc1C(F)(F)F)C(=O)c1cc2c(s1)CCCCC2	-5.1	-53.2*	/	/	?	23.1µM*
Oc1ccc(C2=NNC(=NCc3ccc4c(c3)OCO4)SC2)c(O)c1	0.9	-6.5	?	1.58µM*	3.66µM*	4.61µM*
COCCn1c(SCCC#N)nnc1-c1ccc(Cl)cc1	4.4	/	/	/	/	/
COc1ccc(N(CC(=O)Nc2cc(C)ccc2OC)S(=O)(=O)c2c(C)noc2C)cc1	3.6	43.1	-1.8%	-10.0%	23.1µM*	?
CCc1cc(=O)oc2c(C)c(OCC(=O)NCc3cccnc3)ccc12	6.8	/	/	/	/	/
COC(=O)c1ccc(COC(=O)[C@@H]2CC(O)CN2S(=O)(=O)c2ccccc2[N+](=O)[O-])cc1 (stereo partly specified)	-3.3	-97.4*	/	/	-12.3%	-16.0%
COC(=O)c1ccc(N2C(c3ccsc3)=Cc3cc4c(cc3C2CC(=O)c2ccco2)OCO4)cc1 (stereo unspecified)	2.6	9.0	/	/	20.6µM*	14.6µM*
CC(C)CNC(=O)C1CCCC1	-4.4	/	/	/	/	/
CC(C)(C)OC(=O)N/N=C/c1cccc(Cl)c1Cl	2.5	/	/	/	/	/
